# Assay results from PubChem BioAssay (Tox21).
# Records with an inconclusive call do not appear. Unmarked numbers belong to inactive results. Calls follow the shape of the full dose curve.
# Biological target: Thyrotropin receptor (Homo sapiens) (UniProt P16473)
# Experiment: qHTS assay to identify small molecule antagonists of the thyroid stimulating hormone receptor (TSHR) signaling pathway (AID 1259385); also: nearly all actives have a fitted effect of over 20% in size
# Conditions: TSHR-HEK293 cAMP HTRF, TSH-stimulated antagonist mode; series mostly up to 92.4 µM; activity change, negative = inhibition: at the top concentration
# Summary of the method: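 TSHR-HEK293 cells (800/well) plated 18 h, then compounds with Ro20-1724 and TSH at 1.5 ng/mL final, 30 min at room temperature. cAMP quantified by HTRF (cAMP-d2/anti-cAMP-cryptate, 1 h); 15 concentrations in triplicate.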
# % is scaled to controls: 0 for no effect and ±100 for the full control effect.
# Chain of Thyrotropin receptor (Homo sapiens) (P16473 whole entry, looked up): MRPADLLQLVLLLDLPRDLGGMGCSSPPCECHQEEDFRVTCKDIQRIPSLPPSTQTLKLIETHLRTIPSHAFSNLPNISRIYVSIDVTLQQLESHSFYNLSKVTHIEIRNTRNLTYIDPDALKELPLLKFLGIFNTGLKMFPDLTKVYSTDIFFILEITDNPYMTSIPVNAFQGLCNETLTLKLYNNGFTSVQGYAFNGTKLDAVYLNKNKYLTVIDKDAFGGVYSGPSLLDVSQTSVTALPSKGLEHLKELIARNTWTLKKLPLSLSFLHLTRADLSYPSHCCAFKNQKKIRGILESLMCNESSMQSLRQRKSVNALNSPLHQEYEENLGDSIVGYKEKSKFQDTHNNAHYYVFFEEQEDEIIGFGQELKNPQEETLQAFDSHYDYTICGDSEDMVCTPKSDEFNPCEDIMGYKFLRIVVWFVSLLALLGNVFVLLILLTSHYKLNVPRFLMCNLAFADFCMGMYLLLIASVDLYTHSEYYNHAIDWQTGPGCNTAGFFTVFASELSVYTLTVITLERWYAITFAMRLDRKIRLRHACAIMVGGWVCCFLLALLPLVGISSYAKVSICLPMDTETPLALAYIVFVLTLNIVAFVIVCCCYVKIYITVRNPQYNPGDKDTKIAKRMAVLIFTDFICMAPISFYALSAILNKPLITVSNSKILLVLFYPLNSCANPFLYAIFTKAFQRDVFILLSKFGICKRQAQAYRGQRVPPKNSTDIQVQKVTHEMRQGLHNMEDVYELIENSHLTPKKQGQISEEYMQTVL
row,Compound,"activity change, negative = inhibition"
1,O=NN(CCCl)C(=O)NCCCl,-0.233% [at 42.5 µM]
2,O=C(O)CCS,1.54%
3,CSSc1ccoc1C,2.04%
4,O=C1OC[C@H](Cc2cccc(O)c2)[C@H]1Cc1cccc(O)c1,-2.24% [at 42.5 µM]
5,Nc1ccn([C@H]2CS[C@@H](CO)O2)c(=O)n1,0.335%
6,FC(F)(F)C(F)(F)C(F)(F)C(F)(F)CCI,0.652% [at 42.5 µM]
7,CCCCCCCCCCCCCCCC(=O)OCC,0.0251%
8,Nc1ccc(N=Nc2ccc(N)cc2)cc1,-5.04% [at 42.5 µM]
9,CC1C(C)(C)C2=C(C(=O)CCC2)C1(C)C (centres undefined),-5.98%
10,COC(=O)c1sccc1S(N)(=O)=O,0.0063%
11,CCCCCCOC(=O)CCCCC,-0.615%
12,O=c1[nH][nH]c(=O)c2cc([N+](=O)[O-])ccc12,-0.77%
13,CCC(=O)OCc1ccc(OC)cc1,-0.288%
14,CNC1CCCN(c2c(F)cc3c(=O)c(C(=O)O)cn(C4CC4)c3c2OC)C1 (centres undefined),-3.42% [at 42.5 µM]
15,Nc1ccc(S(=O)(=O)NCc2ccccc2)cc1,-0.371% [at 42.5 µM]
16,CC(=O)N[C@@H](Cc1ccc(O)cc1)C(=O)O,4.69% [at 42.5 µM]
17,CC(C)(C)NCC(O)COc1cccc2c1C[C@H](O)[C@H](O)C2 (some centres undefined),0.882% [at 42.5 µM]
18,CCC(Cl)CC(Cl)C(Cl)C(Cl)C(Cl)C(C)Cl (centres undefined),-0.191% [at 19 µM]
19,CC(C)c1ccc(C#N)cc1,1.97%
20,CC1=CC[C@@]23C[C@@H]1C(C)(C)[C@@H]2CC[C@H]3C,1.82%

row,Compound,"activity change, negative = inhibition"
1,Cc1cccc2sc(N)nc12,5.33%
2,CCN(CC)CC(=O)Nc1c(C)cccc1C(=O)OC,0.276% [at 42.5 µM]
3,CN=C(N)NC(=O)Nc1c(C)cccc1C,0.107% [at 42.5 µM]
4,CCCCCCCCCCCCCCN(C)C,-0.0954% [at 19 µM]
5,C=CC(=O)NC(C)C,1.97%
6,O=C(O)c1cccc(C[C@@H]2COc3ccc(OCc4nc5cc(F)ccc5s4)cc3[C@@H]2O)c1,1.89%
7,O=C(O)CO,-1.77%
8,CCCCC[C@H](O)/C=C/[C@H]1[C@H](O)CC(=O)[C@@H]1C/C=C\CCCC(=O)O,7.88% [at 42.5 µM]
9,Cc1ccc(N(CC2=NCCN2)c2cccc(O)c2)cc1,2.16% [at 42.5 µM]
10,CC(C)C(=O)OCCOc1ccccc1,-0.101%
11,O=C1CC[C@@H](C(=O)O)N1,4.11% [at 42.5 µM]
12,CCCCOCCOC(=O)c1cccnc1,-0.547% [at 42.5 µM]
13,COC(=O)CC(C(C)=O)C(=O)OC (centres undefined),-0.199%
14,CC(C)(O)c1coc(S(=O)(=O)NC(=O)Nc2c3c(cc4c2CCC4)CCC3)c1,2.69%
15,COC(CC(C)CCCC(C)(C)O)OC (centres undefined),-0.561%
16,C[C@H](CS)C(=O)N1CCC[C@H]1C(=O)O,0.053% [at 42.5 µM]
17,CC(=O)Oc1cccc(O)c1,-3.73% [at 42.5 µM]
18,CSCC[C@H](NC(=O)[C@H](Cc1c[nH]c2ccccc12)NC(=O)CCNC(=O)OC(C)(C)C)C(=O)N[C@@H](CC(=O)O)C(=O)N[C@@H](Cc1ccccc1)C(N)=O,2.52% [at 42.5 µM]
19,Cc1cccc(C)c1NC(=O)c1cc(S(N)(=O)=O)c(Cl)cc1O,-0.18% [at 42.5 µM]
